# Reference: the supplement of paper PMC3334620
# Whole data set: some 33,000 sequences, median “E-score (-0.5 to 0.5)” near -8e-05, cut for the highest 2% near 0.23. For the sample, the highest values were picked, then their nearest neighbours and some sequences at random.
# Biological target: T1, Nrg2 (UniProt P38082)
# T1 sequence: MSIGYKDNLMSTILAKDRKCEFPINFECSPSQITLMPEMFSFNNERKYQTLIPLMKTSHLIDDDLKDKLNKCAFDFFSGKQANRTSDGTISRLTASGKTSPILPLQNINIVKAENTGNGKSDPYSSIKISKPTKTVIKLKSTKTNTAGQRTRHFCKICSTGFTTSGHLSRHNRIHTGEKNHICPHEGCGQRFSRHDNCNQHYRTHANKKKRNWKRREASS
# Assay: PBM E-score (8-mer binding enrichment) (E-score (-0.5 to 0.5)); higher = stronger / more preferred TF binding
# Conditions: protein concentration: 100 nM; construct: GST-full length
# Protocol: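 Universal 'all 10-mer' protein binding microarrays (Agilent AMADID 015681) probed with GST-tagged S. cerevisiae TFs (full-length or DBD) made by in vitro transcription/translation (PURExpress), about 100-200 nM. Bound TF was detected with fluorescent anti-GST. Each ungapped 8-mer (which stands for itself and its reverse complement) is scored by the PBM enrichment score (E-score), a modified Wilcoxon-Mann-Whitney statistic from -0.5 to +0.5, computed with the Universal PBM Analysis Suite. Scale: above 0.35 generally sequence-specific binding.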
row,Sequence,PBM E-score
1,AATTCAAG,0.0675
2,TGGAACAA,0.155
3,CGCGCTAA,0.259
4,GACAATAA,0.218
5,TCAGACAA,0.0781
6,AACGAAAC,0.117
7,AGGGTCCC,0.397
8,TCGGAACA,0.313
9,AGTCAGGA,0.0134
10,ATGAGCAA,0.121
11,AAAGGGTT,0.0608
12,TCGCAGAA,-0.114
13,CCCATGGA,-0.00741
14,CCTTCACC,-0.0756
15,GCGGCCAA,-0.133
16,AGGCGCGC,0.0865
17,ACCAAGTC,0.111
18,CATAAATA,0.046
19,ATCGCGAC,0.0998
20,CGCTACTC,-0.0612
21,ACTACTAT,0.27
22,TACCCCAA,0.247
23,AGACCCTC,0.0175
24,CCCACCCC,0.177
25,CATCGAGG,0.0813

row,Sequence,PBM E-score
1,ATATAAAT,0.252
2,ATCATCAG,0.0405
3,GATCCAAC,-0.0228
4,CTTTAATA,0.125
5,GGCAACTA,0.194
6,GAATTTGC,0.172
7,CTCAACCC,0.00526
8,ACAGGGCA,0.195
9,TCCAATAA,0.0718
10,ACTACTAC,0.0486
11,CCGGGCAC,-0.16
12,CTCTGCTC,-0.0804
13,TAATATTA,0.322
14,ATATGGAT,0.247
15,ACCTGGAA,0.203
16,CGAGTGCA,0.0846
17,ACGGTTCG,-0.169
18,ACCGCATC,0.159
19,ACCAGAAG,-0.134
20,AAGTTGGA,0.134
21,AACCGCGG,0.182
22,GTAAACAC,-0.0176
23,AAATAATT,0.243
24,TGCATGCA,0.233
25,GTGTAGCA,-0.149

row,Sequence,PBM E-score
1,CACGTCCA,-0.177
2,GGGCGACA,-0.132
3,CCGTTCAG,0.00062
4,GGTTCAGA,0.0397
5,CTAATAAA,0.259
6,CTCCCAAC,-0.0556
7,CTCGGTCA,-0.0604
8,AAAAACCA,0.112
9,CACAGGGC,0.179
10,CTATTAAA,0.151
11,GACCCTAA,0.237
12,TCCAGAGA,-0.144
13,AGTGCTAG,-0.0309
14,CGCCCTGA,0.167
15,CCAGGGAC,0.366
16,AAGCGATT,-0.0219
17,AAATAGAG,-0.0562
18,AATAAAGG,-0.0433
19,AAGGGACC,0.424
20,CGCGGGCA,0.281
21,CTATCATA,0.125
22,AATCTAAC,0.0101
23,GGAACTCC,0.0233
24,ACCAGTCG,-0.149
25,ATGTTCTC,-0.0462

row,Sequence,PBM E-score
1,ATATGACA,0.244
2,CATGAATC,0.115
3,AGGACCTA,0.114
4,GGCTGTTA,-0.00387
5,ACTAGCTA,0.0559
6,AACGCGCG,0.319
7,ACTCAATC,0.0391
8,CCACGGAA,0.00928
9,CTTTACTA,0.26
10,ATAATCAT,0.235
11,ATATTATG,0.304
12,AACCCATT,0.00038
13,AGATACTG,0.242
14,CCCCTGTA,0.144
15,GCAGTGGC,-0.173
16,CCAGGGAA,0.0205
17,AGGGACGG,-0.0133
18,GTTAACTA,0.273
19,ACCCCTAG,0.153
20,GGTATTTA,0.0832
21,CATAAGAA,0.254
22,CTCACGCC,0.0298
23,AAGGGTCG,0.132
24,AGTCGACA,0.194
25,CTTCTTGA,-0.0331

row,Sequence,PBM E-score
1,AAGGGTTG,0.167
2,TCCTATAA,-0.0317
3,CCCGCGGG,0.278
4,CATCATTA,0.231
5,AGAGATTA,0.0613
6,CTCCTGAC,0.0802
7,ATCGGAAA,0.0359
8,AGGGTCTG,0.216
9,CATCAGGG,0.229
10,CGAAATGA,0.127
11,AGTAATAG,0.247
12,ATTATACG,0.252
13,CAGCACGA,0.0405
14,ATTCCACG,0.0249
15,CTTGAAGC,-0.0505
16,CTAGTCAC,-0.122
17,ATTGAGAC,0.0341
18,ACAGTAGA,0.138
19,CAGGGATG,0.211
20,CAAACGCG,0.0917
21,GTCCAGTA,-0.0597
22,CTCATCCC,-0.234
23,ACAGAGCT,-0.214
24,AATCGAAA,0.0902
25,CAGTGAAG,-0.0253

row,Sequence,PBM E-score
1,AAGATACA,0.171
2,CGTGAAGA,-0.0995
3,GCAGCGTA,-0.128
4,CTGGACCA,-0.0552
5,GATCGAAA,0.108
6,AAGACCCT,0.291
7,CCCCTGGA,0.0369
8,CACGCGGG,-0.0425
9,TCAACACA,0.235
10,AGACAGTA,0.0173
11,AATTGAGT,0.245
12,ACCTCGCG,0.116
13,ATATAACA,0.078
14,ACAGGGTA,0.349
15,GACCAAGA,0.0552
16,CGCCTAGC,-0.315
17,TACTAAAA,0.0854
18,GGGTAGGA,-0.0916
19,AATACCTA,0.144
20,ATCAATAC,0.136
21,CTCGGCCA,0.104
22,CATCGAAA,0.0505
23,GCTGAAAA,0.114
24,GTATGGCA,0.0816
25,CTGCGCTC,-0.146

row,Sequence,PBM E-score
1,CTACGTTC,-0.178
2,TATCCACA,0.131
3,CAGGTCAC,-0.271
4,CACGCAGG,0.0602
5,TCAATACA,0.0827
6,ACTTGTAA,-0.0121
7,CACGCGGA,0.234
8,AGCTATCC,-0.208
9,GGGGTTCA,0.166
10,CATTCGAA,0.0948
11,AACAATAG,-0.124
12,AGGAAAAC,0.151
13,ATCTCAAG,0.238
14,CATACTAC,0.151
15,CCAGGGCC,0.106
16,CTTCGCGA,0.0778
17,CATGGCCC,-0.066
18,TATTAGAA,0.249
19,CCTGTATA,0.0265
20,CTAAATAC,0.0507
21,CATTGACG,-0.0426
22,CGAGTTAC,0.215
